{"source": "PubChem BioAssay AID687001", "about": "(Broad Institute, 2013)", "note": "Entries with a potency or affinity are not part of this list. The source made the active and inactive calls.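 Rule for the calls: active = signal-lowering compounds whose fitted half-maximal concentration is at or below twice the top tested dose in every run; inconclusive = runs disagree, flat 30 to 70% inhibition, or poor curve fit; inactive = the rest.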", "data": [{"biological_target": "Protein S100-A4 (Homo sapiens) (UniProt P26447)", "sequence (P26447 whole entry, looked up)": "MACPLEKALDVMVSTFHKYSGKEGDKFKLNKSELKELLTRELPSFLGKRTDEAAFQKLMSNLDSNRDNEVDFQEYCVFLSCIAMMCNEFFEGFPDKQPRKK", "test": "human S100A4 peptide interaction inhibition curves – biochemical, fluorescence polarization, cherry-picked hits, dose response (AID 687001);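 note: 0% = DMSO neutral control wells and -100% = TFP positive control wells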", "details": "FP, S100A4/TAMRA-myosin IIA peptide binding; series mostly up to 11 µM; activity change, negative = inhibition: at the top concentration", "values": [{"smiles": "c1ccc(-c2ccncc2)cc1", "activity change, negative = inhibition": "-1.21% (inactive)"}, {"smiles": "COc1ccc(OC)c(N2C(=O)CC(=O)NC2=O)c1", "activity change, negative = inhibition": "-4.19% (inactive)"}, {"smiles": "Cc1c(OC(=O)N(C)C)ccc2c1O/C(=C\\c1ccco1)C2=O", "activity change, negative = inhibition": "69.8% (inactive)"}, {"smiles": "CCC12CCN(CC3(O)CC3)C(Cc3ccc(O)cc31)C2(C)C", "note": "(stereo unspecified)", "activity change, negative = inhibition": "-4.42% (inactive)"}, {"smiles": "O=[N+]([O-])c1cc(Cl)c(Cl)cc1Cl", "activity change, negative = inhibition": "-2.95% (inactive)"}, {"smiles": "C=CCN1CC[C@]23c4c5ccc(O)c4OC2C(O)CC[C@@]3(O)[C@H]1C5", "note": "(stereo partly specified)", "activity change, negative = inhibition": "-3.07% (inactive)"}, {"smiles": "CCOC(=O)c1ccc(N=Cc2c(O)n(-c3ccccc3F)c(=S)[nH]c2=O)cc1", "activity change, negative = inhibition": "84.4% (inactive)"}, {"smiles": "O=Cc1cn(Cc2ccc(Br)cc2)c2ccccc12", "activity change, negative = inhibition": "5.46% (inactive)"}, {"smiles": "O=C(Cc1cccnc1)N1CCCCN2[C@@H](CO)[C@@H](c3ccc(C#CC4(O)CCCC4)cc3)[C@@H]2C1", "activity change, negative = inhibition": "5.28% (inactive)"}, {"smiles": "CCOC(=O)C1=C(N)OC2=C(C(=O)CC(C)(C)C2)C12C(=O)Nc1ccccc12", "note": "(stereo unspecified)", "activity change, negative = inhibition": "-3.72% (inactive)"}, {"smiles": "COC(=O)[C@]1(C)C[C@H]1[C@H](NP(=O)(c1ccccc1)c1ccccc1)c1ccccc1", "activity change, negative = inhibition": "-6.74% (inactive)"}, {"smiles": "CCN(CC)C(=O)[C@@H]1C=C2c3cccc4[nH]c(Br)c(c34)C[C@H]2N(C)C1", "activity change, negative = inhibition": "-11.1% (inactive)"}, {"smiles": "Cc1c(C)c2ccc(OCC(=O)N3CCC(C(=O)O)(c4ccccc4)CC3)cc2oc1=O", "activity change, negative = inhibition": "-1.79% (inactive)"}, {"smiles": "COC(=O)C1=C(c2cc3ccccc3s2)C[C@@H]2CC[C@H]1N2C(=O)NCc1ccc(C(F)(F)F)cc1", "activity change, negative = inhibition": "5.22% (inactive)"}, {"smiles": "CN(C)c1cc[n+](CC(O)C[n+]2ccc(N(C)C)cc2)cc1", "activity change, negative = inhibition": "-0.214% (inactive)"}, {"smiles": "Cc1ccccc1C(=O)N1Cc2ccccc2-n2nncc2C1", "activity change, negative = inhibition": "-5.64% (inactive)"}, {"smiles": "O=C(O)[C@H]1[C@H](CO)[C@H]2Cn3c(ccc(-c4ccncc4)c3=O)[C@@H]1N2C(=O)C1CCCCC1", "activity change, negative = inhibition": "-2.81% (inactive)"}, {"smiles": "CCCCn1nnnc1C(c1cccc2ccccc12)N1CCC2(CC1)C(=O)NCN2c1ccccc1", "note": "(stereo unspecified)", "activity change, negative = inhibition": "-4.61% (inactive)"}, {"smiles": "O=C(O)Cn1cc(/C=C2\\C(=O)NC(=O)N(c3ccc(Br)cc3)C2=O)c2ccccc21", "activity change, negative = inhibition": "56.4% (inactive)"}, {"smiles": "CCCCCSc1cc(O)c(C(CNC)C(C)C)cc1OC", "note": "(stereo unspecified)", "activity change, negative = inhibition": "-5.9% (inactive)"}, {"smiles": "COC(C)(C)CCCC(C)C/C=C/C(C)=C/C(=O)OC(C)C", "note": "(stereo unspecified)", "activity change, negative = inhibition": "0.557% (inactive)"}]}]}
